# Results taken from PubChem BioAssay (NCI).
# This is part of a sample that, as a whole, favours compounds with a hit. Of some 83,000 tested, about 20% had one in any assay.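 Interpretation: 100, growth as untreated; towards 0, rising growth inhibition; 0, no net growth; 0 to -100, cell death. Compounds scoring below 10 were considered active.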 Values without a mark were called inactive. Activity calls are given as the source filed them.
# System: SK-OV-3 ovarian
# Assay: NCI-60 one-dose screen, 48 h (100 = growth as untreated, 0 = no growth, -100 = all killed)
# Settings: 10 µM unless noted
# Experimental: Growth inhibition of the SK-OV-3 human tumor cell line is measured as a screen for anti-cancer activity. Cells are grown in 96 well plates and exposed to the test compound for 48 hours. Compounds are tested at a single concentration, which is 10^-5 M for most compounds. The reported endpoint is percent growth (GI% or GIPRCNT), where numbers from 0 - 100% represent growth inhibition, and numbers from -100% - 0 represent cell death. For example, a value of 40 represents 60% growth inhibition. A value of 0 means no net growth occurred over the course of the experiment. A value of -40 indicates 40% of cells at the beginning of the experiment died by the end of the experiment. A value of -100 means all cells are dead at the end of the experiment.
# NCI-60 Human Tumor Cell Lines Screen was performed using the standard one-dose NCI protocol, which is described in more detail at https://dtp.cancer.gov/discovery_development/nci-60/default.htm.
# Compounds with GIPRCNT values below 10 were considered active. Activity score was based on GIPRCNT using the following formula: […]
# Score is 0 for GIPRCNT values of 100 or above, 50 for GIPRCNT values of 0, and 100 for GIPRCNT values of -100.
row,SMILES,growth
1,Cn1cc(-c2nonc2-c2c[nH]c3ccccc23)c2cc(Br)ccc21,49.8%
2,O=C(Nc1ccccc1O)c1ccc(CNc2ccnc(C(F)(F)F)c2)cc1,58.6%
3,Cc1ccc(NC(=O)c2cc3ccccc3cc2O)c(C)c1,99.4%
4,CC(C)NS(=O)(=O)/N=C1\NC(=O)NC1=C(Cl)Cl,102%
5,CCn1cc(C(=O)N/N=C/c2cccc(F)c2)c(=O)c2cc(F)c(N3CCNC(C)C3)c(F)c21 (stereo not given),108%
6,O=C(O)CCCCCCCCCCN1C(=O)/C(=C2/C(=O)N(CC(=O)O)c3ccc(Br)cc32)SC1=S,96.6%
7,OC1(c2ccccc2)c2ccccc2N(c2ccccc2)c2ccc(Cl)cc21 (stereo not given),-89.3% (active)
8,O=S(=O)(Nc1cc(Sc2nc3ccccc3s2)c(O)c2ccccc12)c1ccc2ccccc2c1,101%
9,O=c1oc2c(cc1-c1ccccc1)c(=O)[nH]c1ccccc12,105%
10,O=C1c2cccnc2C(=O)c2c1c(C(=O)OCCc1ccccn1)c1ccccn21,-66.5% (active)
11,O=C(Oc1ccc2c(c1)sc1nc(-c3ccccc3)[nH]c(=O)c12)C(F)(F)F,50.2%
12,Cn1cc(-c2nc3c(F)cc4[nH]ncc4c3c3c2CCCC3)c(C(F)(F)F)n1,14.1%
13,O=C1CCCCN1c1ccc(C2=NCCCN2)cc1,119%
14,COC(=O)c1sccc1-c1cc(O)c(C(=O)Nc2ccccc2)s1,78.3%
15,O=C(NCCCCO)c1cncnc1Nc1ccc2c(ccn2Cc2cccc(F)c2)c1,89.8%
16,CC(C)(C)c1ccc(S(=O)(=O)Oc2ccc(-c3sc4cc(OS(=O)(=O)c5ccc(C(C)(C)C)cc5)ccc4c3C(=O)c3ccc(OCCN4CCCCC4)cc3)cc2)cc1,88.8%
17,Cc1c2ncccc2nc2[nH]c3ccc(OCCN(C)C)cc3c12,38.1%
18,CN(C)c1ccc(/C=C2\C=C(c3nc4ccccc4s3)OC2=O)cc1,86.8%
19,O=C(O)c1cn(C2CC2)c2cc(N3CCN(C(=O)N/N=C/c4cccc5ccccc45)CC3)c(F)cc2c1=O,87%
20,C#Cc1cccc(Nc2ncnc3cc(NC(=O)CCl)ccc23)c1,-0.177% (active)

row,SMILES,growth
1,O=S(=O)(N=C1C(Cl)=C(Cl)C(=NS(=O)(=O)c2ccccc2)C(Cl)=C1Cl)c1ccccc1,102%
2,Cc1ccc2nc(-c3ccc(C(=O)N/N=C/c4ccc([N+](=O)[O-])cc4)cc3)[nH]c2c1,109%
3,CC(C)n1c2ccc(Br)cc2c2c3c(c4c5ccccc5ccc4c21)C(=O)NC3=O,105%
4,CN(C)/C(N)=N/N=C(\c1ccccc1)c1ccccn1,113%
5,CCN(CC)CCN1C(=O)c2c(c3c4ccccc4[nH]c3c3ccc4ccccc4c23)C1=O,83.1%
6,c1cc(OCCN2CCCCCC2)ccc1CNc1ccc2nc(CCC3CCCCC3)[nH]c2c1,82.3%
7,CS(=O)(=O)Nc1cc(-c2ccc3ncnc(Nc4ccc(F)c(Cl)c4)c3c2)ccc1Cl,17.7%
8,Clc1ccc(Nc2ncc(Cc3cccc(Cl)c3Cl)s2)cc1,102%
9,CCOc1ncc([N+](=O)[O-])c(OCC)n1,97%
10,N#Cc1c(-c2ccccc2)cc(-c2ccccc2)n(CCCCC(=O)NO)c1=O,42.1%
11,O=C1Nc2ccccc2/C1=N/N1C(=O)CN(CCCl)C1=O,96.9%
12,O=C(C[C@]1(O)C(=O)Nc2ccc(Br)cc21)c1ccco1,95.2%
13,C=CCn1cc(-c2nc3ccccc3s2)c2cc(-c3ccc4c5c(cccc35)C(=O)N(CCO)C4=O)ccc21,107%
14,N#Cc1ccc(/C=C/c2cn(-c3ccccc3)nc2-c2cccc([N+](=O)[O-])c2)cc1,69.8%
15,Cc1ncc(C(=O)Nc2ccc(CN3CCN(C)CC3)c(C(F)(F)F)c2)cc1C#Cc1cnc(N)c2ccc(C#N)cc12,-14.6% (active)
16,COCCn1cc(-c2csc(-c3c[nH]c4ccccc34)n2)c2cccnc21,49.5%
17,O=C(/C=C/c1ccccc1Cl)c1cccc(OCCCCOc2cccc(C(=O)/C=C/c3ccccc3Cl)c2)c1,100%
18,CCCCn1c(NC(C)=O)c(S(=O)(=O)c2ccccc2)c2nc3ccccc3nc21,98.5%
19,Nc1cc(-c2ccc(Cl)cc2)nn1-c1nnc(/C=C/c2ccco2)c(=O)[nH]1,60.7%
20,Cc1c2cnccc2c(C)c2c1c1cc(CO)ccc1n2C,-43.1% (active)
